CYP2C9 activ: increases human cytochrome P450 2C9 activity; AID 1024; activation factor at 5 µM; 1.4% of 96,000 active; recombinant CYP2C9, luciferin-H conversion, luminescence; active compounds read high; factor 1 = untreated enzyme, 0 = blocked; P11712;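 active = activation factor of 2 or more for CYP2C9 at a 5 µM dose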
Target sequence (P11712 whole entry, looked up): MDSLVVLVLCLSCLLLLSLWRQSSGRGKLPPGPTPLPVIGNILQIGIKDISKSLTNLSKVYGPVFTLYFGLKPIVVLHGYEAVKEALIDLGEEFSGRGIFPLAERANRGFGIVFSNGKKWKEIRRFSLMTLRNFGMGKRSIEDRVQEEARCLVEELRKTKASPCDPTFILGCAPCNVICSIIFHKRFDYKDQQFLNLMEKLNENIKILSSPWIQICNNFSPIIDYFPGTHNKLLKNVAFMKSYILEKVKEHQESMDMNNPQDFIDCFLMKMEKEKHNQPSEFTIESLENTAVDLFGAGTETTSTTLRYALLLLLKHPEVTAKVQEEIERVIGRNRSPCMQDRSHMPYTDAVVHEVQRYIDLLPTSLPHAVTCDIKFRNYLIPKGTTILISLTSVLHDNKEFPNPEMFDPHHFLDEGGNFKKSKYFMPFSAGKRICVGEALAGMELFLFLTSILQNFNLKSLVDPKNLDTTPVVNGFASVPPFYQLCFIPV
CYP2C9 inhib: inhibitors of human CYP2C9; CYP2C9 Supersomes, luciferin-H conversion, luminescence; inhibition, % at 5 µM; 20% of 96,000 active;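 active = blocking of liver enzyme CYP2C9 beyond about 50% at 5 µM, limit read from the data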
CYP2C19 activ: activators of human cytochrome P450 2C19; P33261; recombinant CYP2C19, luciferin-H EGE luminescence; active compounds read high; 0 = fully inhibited enzyme, 1 = untreated enzyme; activation factor at 5 µM; 96,000 tested, under 10 active; AID 1025;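 active = activation factor of at least 2 at 5 µM in the primary screen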
EphB4 ephrin blk: antagonists of human EphB4-ephrin-B2 interaction; AID 720; P54760; 0.15% of 97,000 active; inhibition, % at 7 µM; EphB4 LBD / TNYL-RAW-Alexa532 peptide, fluorescence polarization;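 active = inhibition above the screen-wide mean inhibition plus 3 SD, cut at about 15% in these data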
CYP2C19 inhib: blocks human cytochrome P450 2C19; P33261; CYP2C19 Supersomes, luciferin-H EGE luminescence, 30 min; inhibition, % at 5 µM; 21% of 96,000 active; AID 778;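 active = CYP2C19 inhibition above a set limit at 5 µM in the primary screen, cut at about 50% in these data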
Each line names hits and unclear results; the compound was inactive in the other large screens. Hits are enriched below; roughly 27% of the tested compounds scored in any of these assays.

CCOc1cc(C2NC(=O)NC(C)=C2C(=O)OCc2ccccc2)ccc1O (stereo not given)	CYP2C9 inhib 71, CYP2C19 inhib 59
O=c1[nH]c2cc3c(cc2cc1CN(Cc1cccs1)Cc1nnnn1Cc1ccco1)OCCO3	none
Fc1cccc(Cn2cc(C(=S)N3CCCCC3)c3ccccc32)c1	none
CCCC1(c2ccccc2)NC(=O)N(CC(=O)c2[nH]c(C)c(C(=O)OCC)c2C)C1=O (stereo not given)	CYP2C9 inhib 98, CYP2C19 inhib 94
O=C(CCn1c(=O)oc2ccccc21)N1CCN(c2ccc(F)cc2)CC1	none (no result: EphB4 ephrin blk)
COc1ccc2c(c1)[nH]c1c(=O)n(CCC3=CCCCC3)cnc12	none
Cc1csc(C(C#N)C(=O)c2ccc(S(=O)(=O)N3CCCC3)cc2)n1 (stereo not given)	CYP2C9 inhib 72
O=c1[nH]c(CN2CCN(c3ccccc3)CC2)nc2ccccc12	none
COc1ccc(CN2CCn3ncc(C(=O)Nc4ccccc4)c3C2=O)cc1	none
Cc1ccc(C(=O)N2CCN(c3ccc(NC(=S)NC(=O)Cc4ccccc4)cc3)CC2)cc1	CYP2C9 inhib 51.6
O=[N+]([O-])c1ccc2c(c1Nc1ccccc1)=NC1(CCCCC1)N=2	CYP2C9 inhib 53.3
CCOc1ccc(CCNC(=O)COC(=O)c2ccco2)cc1OCC	CYP2C9 inhib 69, CYP2C19 inhib 52
Cn1c(SCC(=O)c2ccc3c(c2)OCCO3)nnc1C1CC1	none (no result: CYP2C9 activ, CYP2C9 inhib, CYP2C19 activ, CYP2C19 inhib)
CCOC(=O)c1nnc(-c2cccs2)nc1Oc1ccccc1C(=O)OC	CYP2C9 inhib 94.9, CYP2C19 inhib 83.0
O=C(O)CC(=O)Nc1cc(Cl)ccc1O	none
c1ccc(-c2nn3c(C4CCCCC4)nnc3s2)cc1	none
O=C(O)CCc1ccc(-c2cccs2)n1NC(=O)c1ccccc1Br	none
c1cn2c(NC3CCCC3)c(-c3ccc(N4CCOCC4)cc3)nc2cn1	CYP2C9 inhib 98, CYP2C19 inhib 95 (no result: EphB4 ephrin blk)
Cc1cc(N2CCN(C3CCCC3)CC2)n2ncc(-c3ccccc3)c2n1	CYP2C9 inhib 76.0, CYP2C19 inhib 71.8 (no result: EphB4 ephrin blk)
CC(C)C(c1nnnn1Cc1ccc(F)cc1)N1CCN(C(=O)c2ccco2)CC1 (stereo not given)	CYP2C9 inhib 62, CYP2C19 inhib 50
C=CCn1c(SCC(=O)Nc2nccs2)nnc1-c1ccco1	CYP2C19 inhib 85.3
CCOc1ccccc1C(=O)NCC(=O)OCC(=O)c1ccc2c(c1)OCCO2	none
Cc1cc2nc(SCCN3CCCC3)[nH]c2cc1C	none (no result: EphB4 ephrin blk)
O=C(CN1CCN(c2ccccc2)CC1)N1N=CCC1c1ccccc1 (stereo not given)	none
O=C(C1CCC1)N1CCc2cc(S(=O)(=O)NCc3ccccn3)ccc21	CYP2C9 inhib 57.6
Cc1ccccc1C(=O)OCn1nnc2ccccc2c1=O	none (no result: EphB4 ephrin blk)
CCn1c(SCC(=O)Nc2nc(C)c(C)s2)nnc1-c1cccs1	none (no result: CYP2C9 activ, CYP2C9 inhib, CYP2C19 activ, CYP2C19 inhib)
Cn1c(=O)n(Cc2ccccc2)c(=O)c2c1nc1n2CCS1	CYP2C9 inhib 85, CYP2C19 inhib 57
Cc1nc(-c2ccccc2)sc1-c1nc(-c2cccnc2)ncc1S(=O)(=O)c1ccccc1	CYP2C9 inhib 77.0
CCCC1(c2ccccc2)NC(=O)N(CC(=O)Nc2sc(-c3ccccc3)cc2C(=O)OCC)C1=O (stereo not given)	CYP2C9 inhib 60
CC(NC(=O)NCCCC(=O)O)(C(F)(F)F)C(F)(F)F	none
O=C(NC1CCCC1)C(c1ccccc1)N(C(=O)c1ccco1)C1CCCC1 (stereo not given)	none (no result: CYP2C9 activ, CYP2C9 inhib, CYP2C19 activ, CYP2C19 inhib)
Fc1ccccc1N1CC(c2ccccc2)C(c2cccs2)=N1 (stereo not given)	CYP2C9 inhib 59.5
Cc1ccc2occ(C(c3nnnn3C3CCCC3)N3CCN(C(=O)c4ccco4)CC3)c(=O)c2c1 (stereo not given)	CYP2C9 inhib 82.8, CYP2C19 inhib 81.5
CCc1ccc(NC(=O)N(C2CCC(C)CC2)C2CCN(C(C)=O)CC2)cc1 (stereo not given)	none
COC(=O)[C@H](CCSC)NC(=O)N1CCC(C)CC1	CYP2C9 inhib 96, CYP2C19 inhib 97
O=C(NCc1ccccc1)N[C@@H](Cc1c[nH]c2ccccc12)C(=O)O	none
O=C(N/N=C/c1ccc(Br)o1)/C(=C/c1ccc([N+](=O)[O-])cc1)NC(=O)c1ccccc1	CYP2C19 inhib 52
CC(C)N=C(NC#N)SCc1ccccc1	none
CC(N=c1ccccn1C(=O)Nc1ccc(F)cc1)c1ccco1 (stereo not given)	none
CCc1ccc2c(CN3CCc4ccccc43)cc(=O)oc2c1	CYP2C19 inhib 94
CCOC(=O)c1cccc(NC(=O)C2CCCN(S(=O)(=O)c3c(C)n[nH]c3C)C2)c1 (stereo not given)	CYP2C9 inhib 88, CYP2C19 inhib 66
O=C(N/N=C/c1ccncc1)c1cc([N+](=O)[O-])cc([N+](=O)[O-])c1O	CYP2C9 inhib 100, EphB4 ephrin blk 19, CYP2C19 inhib 56
Cn1ncc(Cl)c1C(=O)N1CCCc2ccccc21	CYP2C9 inhib 63, CYP2C19 inhib 54
C=COCCNC(=O)Nc1ccc(Cl)cc1Cl	none
Fc1cccc(Cl)c1Cn1nnc(-c2ccc(N3CCOCC3)cc2)n1	none
CCOc1ccc2nc(NC(=O)C3CCN(S(=O)(=O)c4cnc[nH]4)CC3)sc2c1	CYP2C9 inhib 84.0, CYP2C19 inhib 83.5
COC(=O)CSc1nnc(-c2ccc(S(=O)(=O)N3CCCCC3)cc2)o1	CYP2C9 inhib 64.3
COc1ccc(NC(=O)CSc2nnc(-c3ccccc3)n2Cc2ccco2)c(OC)c1	CYP2C9 inhib 85.6, CYP2C19 inhib 91.2
O=C1CC(C(=O)Nc2ccccc2C(=O)O)C(c2ccccc2)O1 (stereo not given)	CYP2C9 inhib 94
CCOc1ccccc1NC(=O)c1ccccc1NS(C)(=O)=O	CYP2C9 inhib 95.9
CCCCCOC(=O)Cc1c(C)nc(-c2ccccc2)[nH]c1=O	none
O=C(O)CC1SC(=Nc2cccc(O)c2)NC1=O (stereo not given)	none (no result: EphB4 ephrin blk)
O=C1CC(c2ccc(F)cc2)CC(O)=C1C1NCCc2ccccc21 (stereo not given)	none
CCOc1cc(-c2nn3cnnc3s2)cc(OCC)c1OCC	none
COc1ccc(N2CCN(C(=O)C3CCCN(S(=O)(=O)c4cccc5cccnc45)C3)CC2)cc1 (stereo not given)	CYP2C19 inhib 65.4
Cn1c(C(=O)N2CCCc3ccccc32)cc2c(=O)n3ccccc3nc21	CYP2C9 inhib 65
CC(=O)SCC(C)C(=O)NCc1ccccc1 (stereo not given)	CYP2C19 inhib 64
CC(C)c1ccc2nc3sc(C(=O)N4CCc5ccccc5C4)c(N)c3cc2c1	CYP2C9 inhib 51
O=c1c2sc3nc(N4CCOCC4)c4c(c3c2ncn1CCc1ccccc1)CCCC4	CYP2C9 inhib 60.6, CYP2C19 inhib 52.5
C=CCOc1nc(-c2ccncc2)nc2ccccc12	CYP2C9 inhib 64, CYP2C19 inhib 79
COc1ccc(-c2nnc(SCc3nnc(-c4ccccc4)o3)n2-c2ccccc2)cc1	none
O=C(NCCN1CCCC1=O)Nc1ccccc1	none
O=C(NCCCN1CCOCC1)C1(c2ccccc2)CCOCC1	none
CN(C)CCCNc1c(C(=O)O)cnc2c1cnn2C	none

Compound activity: PubChem BioAssay, several laboratories
